Reference: PubChem BioAssay (NCI)
About 83,000 compounds went through this panel and 20% of them were active in at least one assay; those are over-represented in the sample as a whole.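 For each line, cells grew in 96-well plates with the test compound present at a single concentration for 48 hours.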 A number with no mark means an inactive call. Activity calls are given as the source filed them. Rule for the calls: active = growth percent below 10; inactive = the rest.

The compounds below were run on MALME-3M melanoma (assay: NCI-60 one-dose screen, 48 h (100 = growth as untreated, 0 = no growth, -100 = all killed)). Settings: 10 µM unless noted.

| SMILES | growth |
| --- | --- |
| O=C(N/N=C/c1ccc(-c2ccc(O)cc2)o1)c1[nH]c2ccc(Br)cc2c1-c1ccccc1 | -26.8% (active) |
| CC(=O)OC[C@@]1(C)C2CC[C@]3(C)C(CC=C4C5CC(C)(C)CC[C@]5(C(=O)Nc5ccc(Br)cc5)CC[C@]43C)[C@@]2(C)C[C@@H](OC(C)=O)[C@@H]1OC(C)=O (stereo partly drawn) | 55.9% |
| Cc1ccc(-n2c(-c3cc4ccccc4nc3Cl)noc2=O)cc1 | 93.3% |
| O=c1cc(-c2ccccc2)oc2cc(OCCCC[P+](c3ccccc3)(c3ccccc3)c3ccccc3)cc(O)c12 | -88% (active) |
| Cc1ccc(Cc2cnc(NC(=O)c3ccc(/C=C4\SC(=S)N(C)C4=O)cc3)s2)cc1 | 25.2% |
| C=C1CC[C@@H]2[C@]3(C)COC(c4cn[nH]c4-c4ccc(OC)cc4)O[C@@H]3CC[C@@]2(C)[C@@H]1C/C=C1/C(=O)OCC1O (stereo partly drawn) | -62.1% (active) |
| Cc1ccc(/C=C/c2n(Cc3ccc4ccccc4c3)c3ccccc3[n+]2Cc2ccc3ccccc3c2)cc1 | -90.2% (active) |
| Cc1c(C(=O)NNC(=O)c2ccc(Cl)cc2)nnn1-c1ccc(Br)cc1 | 93.8% |
| CC(=O)Nc1cccc(Nc2nc(NCc3ccccc3)c3ccccc3n2)c1 | -94.2% (active) |
| C[C@H](Nc1nc(NCCc2ccccc2)nc2ccccc12)c1ccccc1 | -91.7% (active) |
| Cc1c(C(=O)NNC(=O)Nc2ccc(Cl)cc2)nnn1-c1ccc(Br)cc1 | 90.7% |
| O=c1oc2ccccc2cc1-c1csc(N=Nc2c(O)[nH]c3ccc(Cl)cc23)n1 | 96.2% |
| O=c1c2ccccc2nc(-c2ccccc2)n1/N=C/c1ccc2ccccc2c1 | 59% |
| CN(C)c1nc(NCCNS(=O)(=O)c2ccc(C3=Nc4c(N)nc(N)nc4NC(c4ccccc4)C3)cc2)nc(Nc2ccc(F)cc2)n1 (stereo not drawn) | 36.6% |
| O=C(O)c1cccc(-c2ccc(/C=N/NC(=O)c3[nH]c4ccc(Br)cc4c3-c3ccccc3)o2)c1 | 55.2% |
| Cc1ccc2c(N)c(C(=O)Nc3ccc(OC(F)(F)F)cc3)sc2n1 | 75.3% |
| COc1cc(/C=C/C(=O)c2nnn(-c3ccc(Cl)cc3)c2C)cc(OC)c1OC | 49% |
| N#Cc1ccc(C(=O)Nn2c(N)cc3ccccc3c2=O)cc1 | 77.9% |
| COc1cc(-c2ccc(/C=N/NC(=O)c3[nH]c4ccc(Br)cc4c3-c3ccccc3)s2)cc(OC)c1OC | 86.7% |
| N#Cc1c(-c2ccc(Br)cc2)nc2n[nH]c(-c3ccc(Br)cc3)c2c1-c1ccc(F)cc1 | 86.2% |
| Cn1nc(C(F)(F)F)cc1-c1cc(Cl)c(COc2ccc(Cl)cc2)c(-c2ccc(Cl)c(C(F)(F)F)c2)c1O | -52.4% (active) |
| CC1=C(C(=O)OCc2ccccc2)C(c2c(O)cc(O)cc2O)n2c(nc3ccccc32)N1 (stereo not drawn) | 52.7% |
| Cc1ncsc1-c1ccc(CNC(=O)[C@@H]2C[C@@H](O)CN2C(=O)[C@@H](NC(=O)C2(F)CC2)C(C)(C)C)c(OCCOCCOCCOCCOc2nc(Nc3cc(S(C)(=O)=O)ccc3N[C@@H](c3cccc4c3OC(F)(F)O4)c3ncccc3Cl)nc(N3CCNCC3)n2)c1 | 41.4% |
| N#Cc1c(-c2ccc(Cl)cc2)nc2n[nH]c(-c3ccc(Cl)cc3)c2c1-c1cccs1 | 55.6% |
| COc1cccc(-c2c(C#N)c(-c3ccc(Cl)cc3)nc3n[nH]c(-c4ccc(Cl)cc4)c23)c1 | 59.7% |
| CCCCn1c(O)c(N=Nc2nc(-c3cc4ccccc4oc3=O)cs2)c2cc(Br)ccc21 | 105% |
| C=C1CC[C@@H]2[C@]3(C)COC(c4cn(-c5ccccc5)nc4-c4ccccc4)O[C@@H]3CC[C@@]2(C)[C@@H]1C/C=C1/C(=O)OC[C@H]1O (stereo partly drawn) | -90.2% (active) |
| CCCCCCn1c(O)c(N=Nc2nc(-c3cc4ccccc4oc3=O)cs2)c2ccccc21 | -72.1% (active) |
| CSc1ccc(C(=O)Nc2ccc3nnn(/C(C#N)=C/c4ccccn4)c3c2)cc1 | -59.3% (active) |
| CCOC(=O)C1=C(N)N(c2ccccc2)C2=C(C(=O)CC(C)(C)C2)C1c1cccc(Cl)c1Cl (stereo not drawn) | 77.6% |

The compounds below were run on MDA-MB-231 breast in the same assay as above. Settings: 10 µM unless noted.

| SMILES | growth |
| --- | --- |
| O=C(CSc1nc2ccccc2c(=O)[nH]1)NCCN1CCCCC1 | 100% |
| CCCCSc1nc(Nc2ccc(C(C)=O)cc2)c(C#N)c(-c2ccc(OC)cc2)n1 | 60.6% |
| COc1ccc(Cc2nn(CC(=O)N/N=C/c3ccc(F)cc3)c(=O)c3c(C)noc23)cc1 | 31.3% |
| COc1ccc(C(=O)/C=C/c2ccc(Oc3nc(Nc4ccc(F)cc4)nc(N(C)C)n3)c(OC)c2)cc1 | 53.9% |
| CC(=O)OC[C@@]1(C)C2CC[C@]3(C)C(CC=C4C5CC(C)(C)CC[C@]5(C(=O)Nc5ccc(Br)cc5)CC[C@]43C)[C@@]2(C)C[C@@H](OC(C)=O)[C@@H]1OC(C)=O (stereo partly drawn) | 62.3% |
| Cc1ccc(-n2c(-c3cc4ccccc4nc3Cl)noc2=O)cc1 | 63.6% |
| O=c1cc(-c2ccccc2)oc2cc(OCCCC[P+](c3ccccc3)(c3ccccc3)c3ccccc3)cc(O)c12 | -32.2% (active) |
| Cc1ccc(Cc2cnc(NC(=O)c3ccc(/C=C4\SC(=S)N(C)C4=O)cc3)s2)cc1 | 41.4% |
| Cc1ccc(/C=C/c2n(Cc3ccc4ccccc4c3)c3ccccc3[n+]2Cc2ccc3ccccc3c2)cc1 | -47.3% (active) |
| O=c1oc2ccccc2cc1-c1csc(N=Nc2c(O)[nH]c3ccc(Cl)cc23)n1 | 113% |
| CN(C)c1nc(NCCNS(=O)(=O)c2ccc(C3=Nc4c(N)nc(N)nc4NC(c4ccccc4)C3)cc2)nc(Nc2ccc(F)cc2)n1 (stereo not drawn) | 20.7% |
| CCCCn1c(O)c(N=Nc2nc(-c3cc4ccccc4oc3=O)cs2)c2cc(Br)ccc21 | 106% |
| CCCCCCn1c(O)c(N=Nc2nc(-c3cc4ccccc4oc3=O)cs2)c2ccccc21 | -65.6% (active) |
